Assay results: PubChem BioAssay (NCI)
This is part of a sample that, as a whole, favours compounds with a hit. Of some 83,000 tested, about 20% had one in any assay.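 Testing used 96-well plates and a 48-hour single-concentration exposure. Example: -40 means 40% of the starting cells died.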 Unmarked numbers belong to inactive results. Calls of active or inactive are those of the source.

test system: NCI-H522 lung; test: NCI-60 one-dose screen, 48 h (100 = growth as untreated, 0 = no growth, -100 = all killed); conditions: 10 µM unless noted
Protocol: Growth inhibition of the NCI-H522 human Non-Small Cell Lung tumor cell line is measured as a screen for anti-cancer activity. Cells are grown in 96 well plates and exposed to the test compound for 48 hours. Compounds are tested at a single concentration, which is 10^-5 M for most compounds. The reported endpoint is percent growth (GI% or GIPRCNT), where numbers from 0 - 100% represent growth inhibition, and numbers from -100% - 0 represent cell death. For example, a value of 40 represents 60% growth inhibition. A value of 0 means no net growth occurred over the course of the experiment. A value of -40 indicates 40% of cells at the beginning of the experiment died by the end of the experiment. A value of -100 means all cells are dead at the end of the experiment.
NCI-60 Human Tumor Cell Lines Screen was performed using the standard one-dose NCI protocol, which is described in more detail at https://dtp.cancer.gov/discovery_development/nci-60/default.htm.
Compounds with GIPRCNT values below 10 were considered active. Activity score was based on GIPRCNT using the following formula: […]
Score is 0 for GIPRCNT values of 100 or above, 50 for GIPRCNT values of 0, and 100 for GIPRCNT values of -100.

| Structure (SMILES) | growth |
| --- | --- |
| Cc1c(Cl)cccc1N=C=S | 86.8% |
| O=S(=O)(O)C(C(I)I)S(=O)(=O)O | 108% |
| c1ccc(Oc2c3ccccc3nc3ccccc23)cc1 | -27.4% (active) |
| CC(C)N(C(=O)c1ccccc1)C(C)C | 101% |
| S=C(Sc1ccc(Cl)cc1)Sc1ccc(Cl)cc1 | -83% (active) |
| NNC(=O)N/N=C1\C(=O)N(c2nccs2)C(=O)C(=O)C1c1nc2ccccc2s1 (stereo not given) | 83.1% |
| Cc1cc2nc(C)c(C)nc2cc1C | 95.6% |
| CC(C)c1ncc([N+](=O)[O-])n1C | 96.4% |
| O=C1NC(=O)/C(=C\c2ccncc2)N1 | 94.7% |
| CC1(C)OC(=O)CC1=O | 86.4% |
| CCCCOC(=O)c1ccccc1O | 125% |
| COc1ccc(NNS(=O)(=O)O)cc1 | 96% |
| c1cc(CNCCNCc2ccncc2)ccn1 | 108% |
| O=C(O)c1ccccc1Cc1ccc2c(c1)CCCC2 | 98.3% |
| CCOC(=O)c1c[nH][nH]c1=O | 103% |
| COc1ccc(C2CCCCC2=O)cc1 (stereo not given) | 106% |
| FC(F)(F)c1cc(NC2=NCCN=C(Nc3cc(C(F)(F)F)cc(C(F)(F)F)c3)SS2)cc(C(F)(F)F)c1 | 13.1% |
| O=Cc1ccc(O)c(O)c1 | 84.3% |
| C#CCSc1nnnn1-c1ccccc1 | 92.9% |
| C/C(Cc1ccccc1)=N\O | 106% |

| Structure (SMILES) | growth |
| --- | --- |
| C1Cc2onc(-c3noc4c3CCC4)c2C1 | 96.5% |
| COc1ccc(-c2csc(NC(=O)Nc3nc(-c4ccc(OC)cc4)cs3)n2)cc1 | 92.5% |
| OC(CBr)CCBr (stereo not given) | 96.5% |
| NC(=O)OCCO | 96.1% |
| C1=NCCc2ccccc21 | 114% |
| NCCCN1CCCC1=O | 92.6% |
| CC(C)C(=O)OCCOc1ccc(C(C)(C)C)cc1 | 84.8% |
| CCNCC(C)(C)O | 109% |
| CCOc1ccc(C(=O)O)cc1 | 101% |
| C=CCc1cc(OC)c(O)c(OC)c1 | 92.2% |
| N#Cc1ccc(OC(=O)Nc2c(Cl)cc(Cl)cc2Cl)cc1 | 89.8% |
| Cc1ccc2nc(N)nnc2c1 | 99% |
| O=C(O)CC1=CCCCC1 | 101% |
| CCCCCC#CC(=O)O | 90.6% |
| C=CC1=NC(C)(C)CC(C)O1 (stereo not given) | 97.5% |
| CCCCCCCCCCCCCCCCCC(=O)NCCNC(=O)CCCCCCCCCCCCCCCCC | 98.7% |
| CC(=O)Nc1ccc(/C=C2\SC(=S)N(/C=C(\C(C)=O)C(N)=O)C2=O)cc1 | 84.2% |
| Nc1nc(Cl)cc(Cl)n1 | 81.9% |
| CCCCCCCCCCC(=O)CCCCCCCCCC | 96.7% |
| NC(CCl)=NCC12CC3CC(CC(C3)C1)C2 | -58.7% (active) |
